# aSyn UTR act = Activators working through SNCA 5'UTR binding (MLPCN); alpha-synuclein 5'UTR reporter, activators screen; activity score, % (tested at 7.5 µM), hits read low; actives 7.1% (n = 300,000); in the data active = activity score below about -60%
# * hit, by the source's call. A selection follows.
SMILES,aSyn UTR act
O=C(Nc1nc2ccccc2s1)c1ccc(OCC2CCCO2)cc1 (stereo not drawn),-88.6*
O=C(Nc1ccncc1)c1sc2ccccc2c1Cl,-97.2*
O=C(NC1CCCCCC1)c1ccc(OCC2CCCO2)cc1 (stereo not drawn),-97.2*
Cc1ccc(OCc2ccc(-c3ccccc3)cc2)c([N+](=O)[O-])n1,-83.6*
COc1ccc(C(=O)Nc2nccs2)cc1[N+](=O)[O-],-73.6*
Cc1ccc(N/N=C(\C#N)C(=N)N2CCCCC2)cc1,-91.2*
COc1ccc(C(=O)Nc2nc3ccccc3c(=O)[nH]2)cc1,-126.6*
C/C(=N\NC(=O)c1cccc(C)c1O)c1ccc(NC(=O)Cc2ccccc2)cc1,-73.9*
Cc1c(C(=O)Nc2nonc2-c2ccc(F)cc2)oc2ccc(F)cc12,54.0
Cc1ccc(OC(=O)COc2ccccc2)c(-n2nc3ccccc3n2)c1,-177.6*
O=C1c2cccc3c(N4CCCCC4)ccc(c23)C(=O)N1CCO,-119.6*
NC(=O)C1CCN(C(=O)CCSc2ccccc2)CC1,-102.8*
O=C(Nc1ncc([N+](=O)[O-])s1)c1cccs1,-106.1*
Cc1[nH]c2ccccc2c1C(=O)NS(=O)(=O)Nc1ccc(Cl)cc1,-81.7*
O=C(N/N=C/c1ccccc1Cl)c1n[nH]c2c1CCCC2,83.5
C=CCN1C(=O)c2cccc3c(N4CCCCC4)ccc(c23)C1=O,-65.8*
O=C(N/N=C/c1cc2c3c(c1O)CCCN3CCC2)c1ccccc1O,104.3
COc1ccc(CCNc2ncccc2C#N)cc1OC,-113.8*
Cc1ccc(NC(=O)c2cncc(Br)c2)nc1,-89.3*
O=C(NCCSc1ccccc1)c1ccc(Br)cc1,-66.7*
O=[N+]([O-])c1ccc(O)c(/C=N/Nc2ccc(Cl)nn2)c1,100.1
C/C(=N/NC(=O)c1ccc2c(c1)OCO2)c1ccc(Br)s1,-88.6*
O=C(NCc1ccccn1)Nc1ccc(Cl)cc1Cl,-97.0*
CCOc1cccc(-c2nnc3n2N=C(c2cc(OC)ccc2OC)CS3)c1,62.9
CCn1c2ccccc2c2nc3cc(OC)c(OC)cc3nc21,-78.5*
SMILES,aSyn UTR act
Cc1cc2ncc(S(C)(=O)=O)c(N)n2n1,59.7
O=C(CSc1ccc(F)cc1)Nc1ccc(C2SCCS2)cc1,-155.0*
Cc1cccc2c1cnn2C(=O)Nc1cc(F)ccc1F,-177.7*
CCCCn1nnc(N(C(=O)c2cccs2)C(=O)c2cccs2)n1,-88.7*
CCc1ccc(C(=O)CCC2CCCCC2=O)cc1 (stereo not drawn),-130.0*
O=C(c1cc(-c2ccccc2O)on1)N1CCCCCC1,-140.1*
C(=N\Nc1nc2ccccc2[nH]1)/c1ccc2c(c1)OCO2,-221.7*
CCNC(=S)NNC(=O)c1cc(-c2cccc(C)c2)nc2ccccc12,-115.6*
C/C(=C\C(=O)Nc1nccs1)c1ccccc1,-197.1*
COc1ccccc1C(=O)NC1CCCCCCC1,-70.5*
O=C(Nc1cccc(O)c1)c1ccc(C(F)(F)F)cc1,-166.0*
CCc1ccc(-c2cc3c(=O)n(CC(=O)NCc4ccccc4F)ncn3n2)cc1,-70.1*
COc1ccc2cc(-c3ccccc3)ncc2c1,-64.9*
Cc1ccc(NC(=O)c2sc3nc(C)cc(C)c3c2N)cc1,-75.4*
O=C(Nc1ccn(Cc2ccccc2F)n1)c1ccc(COc2cccc(Br)c2)cc1,-149.6*
C=CCn1c(NC(=O)c2ccc(C)cc2)nc2ccccc21,-111.2*
OC1(c2ccc(Cl)cc2)CCN(Cc2cn[nH]c2-c2ccc(F)cc2)CC1,60.8
Cc1nnc(NC(=O)c2ccc3ccccc3c2)s1,-145.2*
CC(=O)Oc1ccc(Cl)cc1/C=C/c1ccc2ccccc2n1,-258.5*
Cc1cc2ccccn2c1C(=O)Nc1cccc(Cl)c1,-113.2*
O=C(OCc1ccccc1)c1cccc(-c2nnn(Cc3ccccc3)n2)c1,-90.7*
C(=C\c1ccccc1)/C=N/N1CCN(Cc2ccccc2)CC1,-73.7*
Cc1ccc(NC(=O)N2CCCC2)cc1Cl,-73.2*
N/C(=N\OC(=O)c1ccccc1F)c1cccc([N+](=O)[O-])c1,-182.9*
COc1ccc2c(c1)[nH]c1c(=O)n(CCC3=CCCCC3)cnc12,-99.3*
SMILES,aSyn UTR act
O=C(c1ccc2c(c1)OCO2)N1CCN(c2cccc(C(F)(F)F)c2)CC1,-77.3*
C/C(=N\OCC(=O)NCC(F)(F)F)c1cc2ccccc2o1,-75.6*
Cc1cc(C(=O)CSc2nnc(N)s2)c(C)n1Cc1cccs1,69.0
Clc1ccccc1OCc1nnc(-c2ccccc2)o1,-109.4*
O=[N+]([O-])c1ncccc1OCc1ccc(Cl)c(Cl)c1,-121.3*
Fc1ccc(F)c(C2=NNC(=Nc3ccccc3F)SC2)c1,-109.8*
CCSc1nnc(NC(=O)c2ccc(C)o2)s1,-72.1*
COc1ccc(/C=C/C2=Nc3ccccc3NC(C)(C)C2)cc1OC,-78.0*
Cn1cccc1C(=O)OCc1ccc(C(C)(C)C)cc1,-140.9*
CNC(=O)c1sc(-c2ccccc2)nc1C,-78.1*
Fc1ccc(-c2nc(-c3cccs3)no2)cc1,-134.1*

# Screens (PubChem BioAssay)
